Compounds with a hit are over-represented: about 0.15% of the library has one in this group of screens.
BRCT inh red – qHTS Assay for Inhibitors of BRCT-Phosphoprotein Interaction (Red Fluorophore); BRCT-phosphopeptide binding, red fluorescence polarization; Potency, µM (titrated, usually from 76.9 µM), for the others: at the top dose activity change, negative = inhibition, hits mostly inhibitors; hit rate 0.03% among 75,000; also: % is scaled to controls: 0 for no effect and ±100 for the full control effect
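Fluorescence polarization: 100 nM His-tagged BRCA1 BRCT with 100 nM TAMRA-labelled phospho-BACH1 decapeptide, phosphate buffer pH 7.3 with 150 mM NaCl, DTT, 0.01% Tween 20; 12 min RT. Binding inhibition seen as FP decrease.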
USP2a inh – qHTS Assay for Inhibitors of Ubiquitin-specific Protease USP2a; Potency, µM (titrated, usually from 38.3 µM), inactives show at the highest dose activity change, negative = inhibition, most hits filed as inhibitors; USP2a enzymatic assay, qHTS inhibition; hit rate 0.1% among 60,000; Ubiquitin carboxyl-terminal hydrolase 2 (Homo sapiens), O75604; also: potency is read from the fitted curve at half-maximal effect; nearly all actives have a fitted effect of over 60% in size
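Coupled readout: USP2-cleaved Ub-PLA2 (20nM final) turns over NBD C6-HPC (20uM final), Ex 460nm/Em 535nm after 2.5 h, time-zero read flagging artifacts. Enzyme (20nM final, pH 8.0 Tris) given 30 min RT with compound first; NEM defines full inhibition.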
Caspase-7 inhib – qHTS Assay for Allosteric/Competitive Inhibitors of Caspase-7 | P55210 | recombinant caspase-7, Ac-DEVD-AFC fluorescence rate | Potency, µM (top dose mostly 57.5 µM), without a hit: at the top dose activity change, negative = inhibition, actives largely listed as inhibitors | hit rate 0.02% among 75,000 | AID 889, 2007; active = well fitted inhibition curve with a large enough effect in the main read-out, with a control signal flat, not every such curve was filed as active; inconclusive = small, poorly fitted or top-dose-only effect, or a change in a side signal; also: potency is read from the fitted curve at half-maximal effect; % of control where 0% means no effect
BRCT PPI green – qHTS Assay for Inhibitors of BRCT-Phosphoprotein Interaction (Green Fluorophore); Potency, µM (highest dose often 76.9 µM), for inactives: top-dose activity change, negative = inhibition, actives largely listed as inhibitors; AID 875, 2007; BRCA1 BRCT-phosphopeptide binding, green fluorescence polarization; hit rate 0.05% among 75,000; Breast cancer type 1 susceptibility protein (Homo sapiens), P38398;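 also: potency is read from the fitted curve at half-maximal effect; plate controls were peptide without protein for full effect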
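Compounds were incubated for 12 min at room temperature with a complex of 100 nM fluorescein-tagged pBACH1 decapeptide and 250 nM His-tagged BRCT protein. Buffer was phosphate pH 7.3 with EDTA, DTT and Tween 20. Disruption of binding lowers the polarization signal.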
Casp1 inh – qHTS Assay for Allosteric/Competitive Inhibitors of Caspase-1; Caspase-1 enzyme, Ac-WEHD-AFC fluorogenic rate; Potency, µM (series often up to 57.5 µM), inactives show top-dose activity change, negative = inhibition, most hits filed as inhibitors; hit rate 0.03% among 75,000; AID 900, 2007;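 also: potency is read from the fitted curve at half-maximal effect; plate controls were vehicle for no effect and no substrate for full effect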
Starred values were filed as active, the others as inactive; ? = inconclusive; · = no result given; ! = not confirmed by another sample; [ ] = remark or other dose. Unless noted, calls follow the shape of the dose curve; as a rule, active = well fitted curve in the direction sought with a large enough effect; inconclusive = small, poorly fitted or top-dose-only effect, or another doubt; inactive = no such curve, though single readings can be large; an effect the other way counts as inactive or inconclusive.

SMILES	BRCT inh red	USP2a inh	Caspase-7 inhib	BRCT PPI green	Casp1 inh
CN1CCc2c(cc(O)c(O)c2Cl)[C@H](c2cccc(Cl)c2)C1	-3%	19%	-1%	-2%	-1%
O=C(c1ccc(Cc2nc3ccccc3[nH]2)cc1)N1CCCCC1	-3%	·	-3%	1%	-3%
CCN1CCc2c(sc(N)c2C#N)C1	0%	6%	?	8%	·
C[C@@]12CC[C@H]3[C@H](CC=C4C[C@@H](O)CC[C@@]43C)[C@@H]1CC[C@@H]2N(CCO)CCO	1%[15.4 µM]	·	-2%[11.5 µM]	0%[15.4 µM]	-2%[11.5 µM]
CC(C)(C)OC(=O)[C@H]([C@@H]1N[C@@H](C(=O)O)C(C)(C)S1)N1C(=O)c2ccccc2C1=O	-2%[15.4 µM]	·	-2%[11.5 µM]	-1%[15.4 µM]	1%[11.5 µM]
CN(C)CCCCNC(=O)c1ccc(-n2c(=O)c(=O)[nH]c3ccccc32)cc1	-4%	·	-1%	-3%	3%
O=C(O)C1=CC(=C(c2ccc(O)c(C(=O)O)c2)c2ccc(O)c(C(=O)O)c2)C=CC1=O	6%	20µM*!	-10%	16µM*	-4%
CCCCN(CC)S(=O)(=O)c1cccc2cccnc12	0%	·	0%	0%	-2%
Cc1ccccc1-c1ccc2ncnc(NCc3cccs3)c2c1	-3%	-21%	16µM*	-1%	?
O=C1CCN2C=Nc3cccc4ccc1c2c34	0%	79%	?	16µM*	·
CCOC(=O)c1sc(N)c(C(=O)Nc2ccc(C)cc2C)c1C	0%	·	-3%	-1%	-6%
C[C@H]1[C@H](C)CC[C@]2(C(=O)O)CC[C@]3(C)C(=CC[C@@H]4[C@]5(C)C[C@H](O)[C@@H](O)[C@@](C)(CO)[C@@H]5[C@H](O)C[C@@]43C)[C@H]12	1%[15.4 µM]	·	-4%[11.5 µM]	1%[15.4 µM]	-1%[11.5 µM]
O=C(CSc1nc2nc(-c3cccs3)cc(C(F)(F)F)c2c(=O)[nH]1)NCc1ccco1	-2%	2µM*	?	0%	?
Nc1ccc(-c2nc3ccccc3[nH]2)cc1	-4%	·	0%	-2%	-1%
COc1ccc(C2CC(=O)N3CN(c4ccc(C)c(Cl)c4)CSC3=C2C#N)cc1OC (stereo unspecified)	-1%	·	?	0%	32µM*
ICCc1ccccc1	0%	·	-3%	-5%	?
O=S(=O)(NCCNC/C=C\c1ccc(Br)cc1)c1cccc2cnccc12	-2%	21%	1%	-1%	0%
O=C(Nc1ccccc1)c1ccc(Cc2nc3ccccc3[nH]2)cc1	0%	·	-1%	-4%	-4%
CCCCCCCCCCCCCCCCCCOC[C@@H](COP(=O)([O-])OCC[N+](C)(C)C)OC	-4%	19%	0%	-2%	3%
CC(Oc1ccc(Br)cc1)C(=O)NCc1cccnc1 (stereo unspecified)	0%	·	-2%	-1%	-2%
Cc1cc(N)c2ccccc2[n+]1CCCCCCCCCCCCCC[n+]1c(C)cc(N)c2ccccc21	1%	16µM*	-3%	4%	6%
CC1=C/C(=C(/c2ccc(O)c(C)c2)c2ccccc2C(=O)O)C=CC1=O	-3%[15.4 µM]	·	3%[11.5 µM]	2%[15.4 µM]	1%[11.5 µM]
COc1ccc(/C=N/NC(=O)c2cc(-c3ccc(Cl)cc3)n[nH]2)cc1OC	0%	·	-7%	-2%	-6%
Nc1nc(Cl)nc2c1ncn2[C@@H]1O[C@@H](COP(=O)(O)OP(=O)(O)OP(=O)(O)O)[C@@H](O)[C@H]1O	-2%	0%	1%	-2%	3%
CN(C)Cc1ccccc1-c1ccc2ncnc(NCc3cccs3)c2c1	0%	22%	0%	-2%	-1%
Nc1c(S(=O)(=O)O)cc(Nc2ccc(Nc3nc(Cl)nc(Nc4ccc(S(=O)(=O)O)cc4)n3)c(S(=O)(=O)O)c2)c2c1C(=O)c1ccccc1C2=O	4%	7.9µM*	-6%	?	-6%
CNc1ncnc2c1ncn2[C@H]1C[C@@H](OP(=O)(O)O)[C@H](COP(=O)(O)O)O1	-1%	2%	1%	-2%	-3%
C[C@@H](Cc1ccccc1)Nc1ncnc2c1ncn2[C@@H]1O[C@@H](CO)[C@H](O)[C@@H]1O	-1%	5%	1%	-4%	4%
